Source: article PMC5540273 (PLoS ONE, 2017)

Assays:
Conditions in all cases: concentration: 1 μM, replicates: in singlicate; n = 1
PIP5K1A = tested on: PIP5K1A
PIP5K1C = tested on: PIP5K1C
PIP5K2B = tested on: PIP5K2B
PIP5K2C = tested on: T1, PIP5K2C
T1 construct: gene PIP4K2C

PKAC-alpha = tested on: T2, PKAC-alpha
T2 construct: gene PRKACA

PKAC-beta = tested on: T3, PKAC-beta
T3 construct: gene PRKACB

PKMYT1 = tested on: PKMYT1
PKN1 = tested on: PKN1
PKN2 = tested on: PKN2
PLK1 = tested on: PLK1
PLK2 = tested on: PLK2
PLK3 = tested on: PLK3
PLK4 = tested on: PLK4
PRKCD = tested on: PRKCD
PRKCE = tested on: PRKCE
PRKCH = tested on: PRKCH
PRKCI = tested on: PRKCI
PRKCQ = tested on: PRKCQ
PRKD1 = tested on: PRKD1
PRKD2 = tested on: PRKD2
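Also: KINOMEscan kinase panel screen.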

Row | SMILES | %Inh (PIP5K1A) | %Inh (PIP5K1C) | %Inh (PIP5K2B) | %Inh (PIP5K2C) | %Inh (PKAC-alpha) | %Inh (PKAC-beta) | %Inh (PKMYT1) | %Inh (PKN1) | %Inh (PKN2) | %Inh (PLK1) | %Inh (PLK2) | %Inh (PLK3) | %Inh (PLK4) | %Inh (PRKCD) | %Inh (PRKCE) | %Inh (PRKCH) | %Inh (PRKCI) | %Inh (PRKCQ) | %Inh (PRKD1) | %Inh (PRKD2)
1 | Cn1cc(-c2ccc3c(c2)CCN3C(=O)Cc2cc(F)cc(C(F)(F)F)c2)c2c(N)ncnc21 [GSK2635225] | 27% | 28% | 2% | 15% | 6% | 0% | 0% | 6% | 0% | 8% | 3% | 0% | 0% | 18% | 1% | 0% | 0% | 17% | 0% | 14%
2 | Cc1ccc(O)cc1Nc1ccnc2cc(-c3ccc(CN4CCCCC4)o3)ccc12 [GW557777] | 0% | 0% | 0% | 0% | 5% | 0% | 0% | 0% | 0% | 0% | 13% | 0% | 0% | 0% | 0% | 0% | 0% | 0% | 96.5% | 97.8%
3 | COc1cccc(C2=C(Nc3cccc(O)c3)C(=O)NC2=O)c1 [SB-390771] | 0% | 39% | 14% | 38% | 0% | 0% | 9% | 100% | 0% | 0% | 0% | 0% | 15% | 20% | 27% | 19% | 16% | 98.4% | 0% | 0%
4 | Fc1cc(Cl)ccc1Nc1ccnc2cc(-c3ccc(CN4CCOCC4)o3)ccc12 [GW560109] | 0% | 44% | 31% | 75% | 8% | 37% | 0% | 100% | 0% | 0% | 0% | 0% | 81% | 0% | 5% | 3% | 22% | 31% | 0% | 2%
5 | Nc1ncc(-c2cn[nH]c2)c2scc(-c3ccc4c(c3)CCN4C(=O)Cc3ccccc3)c12 [GSK2593067] | 0% | 30% | 0% | 0% | 20% | 19% | 0% | 12% | 9% | 0% | 17% | 0% | 0% | 0% | 0% | 16% | 32% | 17% | 0% | 0%
6 | COc1cc(Nc2ccnc3cc(-c4ccncc4)ccc23)cc(OC)c1OC.Cl [GW494610] | 0% | 36% | 8% | 27% | 0% | 2% | 0% | 0% | 7% | 0% | 0% | 0% | 0% | 13% | 25% | 16% | 0% | 0% | 19% | 24%
7 | NCCC(NC(=O)c1cc(Br)c(-c2ccnc3[nH]ccc23)s1)c1ccccc1.O=C(O)C(F)(F)F.O=C(O)C(F)(F)F (stereo not shown) [GSK1307810] | 82% | 81% | 0% | 57% | 99.4% | 99.6% | 0% | 50% | 87% | 0% | 28% | 35% | 19% | 99.6% | 98.1% | 98.3% | 0% | 90% | 0% | 31%
8 | CN1CCN(Cc2ccc(NC(=O)Nc3ccc(N(C)c4ccnc(Nc5ccc(CS(C)(=O)=O)cc5)n4)cc3)cc2)CC1.Cl [GW827654] | 74% | 0% | 69% | 78% | 0% | 23% | 10% | 41% | 0% | 7% | 12% | 3% | 90% | 5% | 5% | 0% | 23% | 38% | 23% | 27%
